Experimental findings from PubChem BioAssay (NCATS) are described below.

Results filed as inconclusive are left out. Active and inactive are the calls of the source. The call rests on the fitted dose curve; in most records, active means well fitted inhibition curve with a large enough effect; inconclusive means small, poorly fitted or top-dose-only effect; inactive means flat fitted curve, though single readings scatter.

What all share (assay): qHTS profiling for inhibitors of Plasmodium falciparum proliferation (AID 504749); further: nearly all actives have a fitted effect of over 60% in size
Holding throughout (conditions): P. falciparum in erythrocytes, SYBR Green DNA, 72 h; series mostly up to 28.7 µM
In general terms: Quantitative high-throughput screening tests each substance at several concentrations.

One assay deals with CP237. A digest of the protocol: (§1)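 In a 72 h erythrocytic culture (37 C, humidified, 5% CO2) at 2.5% hematocrit and 0.3% starting parasitemia, compounds were tested; SYBR Green I in detergent lysis buffer stained parasite DNA overnight.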
For the next assay, the system named is DIV14. A digest of the protocol:
as §1

A further assay concerns DIV30. An outline of the steps:
as §1

A further assay relates to Dd2. An outline of the steps: as §1
The next assay relates to ECU. A digest of the protocol: as §1
For a further assay, the system named is FAB9. An outline of the steps: as §1
Another assay relates to GB4. An outline of the steps:
as §1

The test system of the next assay is ICS. An outline of the steps:
as §1

Another assay has as its system JCK. An outline of the steps: as §1
In a further assay the test system is PAD. A digest of the protocol: as §1
For another assay, the system named is PC49. An outline of the steps:
as §1

A further assay deals with TAB109. An outline of the steps: as §1
Another assay has as its system TAB113. An outline of the steps: as §1
Potency means the concentration at half of the fitted maximal effect.

Take `COc1ccc2c3c1O[C@H]1[C@@H](O)C=C[C@H]4C(C2)NCCC341` (stereo partly drawn): the Potency entry in the assay on CP237, with DIV14, with DIV30, with Dd2, with ECU and in the assay on FAB9 was “inactive” throughout. Besides, the Potency entry with GB4, with ICS, with JCK, in the assay on PAD, in the assay on PC49 and with TAB109 was “inactive” throughout. Also, the Potency entry with TAB113 is “inactive”.
On to `OCC(O)[C@H]1O[C@@H]2O[C@H](C(Cl)(Cl)Cl)O[C@@H]2[C@H]1O` (stereo partly drawn), for which the Potency result in the assay on CP237, in the assay on DIV14, in the assay with DIV30, in the assay on Dd2, in the assay with ECU and with FAB9 was “inactive” in each case. Moreover, the Potency result in the assay with GB4, in the assay with ICS, with JCK, in the assay with PAD, in the assay with PC49 and in the assay on TAB109 was “inactive” each time. Moreover, in the assay with TAB113, the Potency entry was “inactive”.
Consider `C[C@]12C=CC(=O)C=C1CC[C@@H]1C2CC[C@]2(C)OC(=O)CCC12` (stereo partly drawn), for which the Potency result in the assay on CP237, with DIV14, in the assay on DIV30, in the assay on Dd2, in the assay with ECU and with FAB9 was “inactive” in each case. Also, the Potency result in the assay on GB4, with ICS, in the assay with JCK, in the assay on PAD, in the assay on PC49 and in the assay with TAB109 was “inactive” each time. The Potency entry with TAB113 was “inactive”.
For `CCCCCc1cc(O)c2c(c1)OC(C)(C)C1CC=C(C)CC21` (stereo not drawn), the Potency is 1.78 µM (active) in the assay on CP237; 1.51 µM (active) in the assay on DIV14; 2.39 µM (active) in the assay on DIV30; 2.51 µM (active) with Dd2; 2 µM (active) in the assay on ECU; 1.69 µM (active) in the assay on GB4. The Potency with ICS was 0.891 µM (active); in the assay on JCK, 11.2 µM (active); in the assay with PAD it was 1.78 µM (active); with PC49, 4.47 µM (active); in the assay with TAB109, 3.16 µM (active); with TAB113, 2 µM (active).
In the case of `[S]=[Sb][S][Sb]=[S]`, the Potency entry in the assay on CP237, in the assay with DIV14, in the assay with DIV30, with Dd2, in the assay on ECU and in the assay on FAB9 was “inactive” in each case. Further, the Potency entry in the assay with GB4, with ICS, in the assay with JCK, in the assay with PAD, in the assay with PC49 and with TAB109 was “inactive” each time. The Potency result with TAB113 is “inactive”.
For the molecule `CN1C2CCC1C(C(=O)O)C(OC(=O)c1ccccc1)C2` (stereo not drawn), the Potency result with CP237, in the assay with DIV14, with DIV30, in the assay on Dd2, in the assay with ECU and in the assay with FAB9 was “inactive” throughout. In addition, the Potency entry with GB4, in the assay with ICS, with JCK, in the assay with PAD, in the assay on PC49 and in the assay with TAB109 was “inactive” in each case. The Potency result in the assay on TAB113 is “inactive”.
With `CCOC(=O)/C=C(C)/C=C/CC(C)CCCC(C)C` (stereo not drawn), the Potency entry in the assay with CP237, with DIV14, in the assay on DIV30, in the assay on Dd2, with ECU and in the assay on FAB9 was “inactive” throughout. Besides, the Potency entry with GB4, in the assay with ICS, with JCK, in the assay with PAD, with PC49 and in the assay on TAB109 was “inactive” each time. Moreover, the Potency result in the assay on TAB113 is “inactive”.
As for `Cc1cc(C)cc(C(=O)OC2CC3CCC(C2)N3C)c1` (stereo not drawn), the Potency result in the assay on CP237, in the assay on DIV30, with FAB9, with GB4, with JCK and with PC49 was “inactive” each time. Besides, the Potency result in the assay with TAB109 and in the assay with TAB113 was “inactive” each time. Moreover, the Potency in the assay on DIV14 is 7.57 µM (active).
For `C=C1Nc2ccccc2C(=O)N1c1ccccc1C`, the Potency result in the assay on CP237, in the assay on DIV14, in the assay with DIV30, in the assay with Dd2, in the assay on ECU and in the assay with FAB9 was “inactive” each time. Besides, the Potency entry with GB4, in the assay on ICS, in the assay on JCK, in the assay on PAD, in the assay on PC49 and in the assay with TAB109 was “inactive” in each case. Besides, the Potency entry in the assay with TAB113 is “inactive”.
For `C=CC[N+]1(C)CCC23c4c5ccc(O)c4O[C@H]2C(=O)CC[C@@]3(O)C1C5` (stereo partly drawn), the Potency entry in the assay on CP237, in the assay on DIV14, in the assay on DIV30, with Dd2, with ECU and with FAB9 was “inactive” in each case. The Potency entry in the assay on GB4, in the assay with ICS, with JCK, with PAD, in the assay with PC49 and in the assay with TAB109 was “inactive” throughout. For the same molecule, the Potency result in the assay on TAB113 is “inactive”.
For `CCCN1CCCC2Cc3nc(N)ncc3CC21` (stereo not drawn), the Potency result in the assay with CP237, in the assay with DIV14, in the assay with DIV30, with Dd2, in the assay on ECU and with FAB9 was “inactive” in each case. The Potency result with GB4, in the assay with ICS, with JCK, in the assay on PAD, in the assay with PC49 and in the assay on TAB109 was “inactive” throughout. Moreover, the Potency entry in the assay with TAB113 is “inactive”.
As to `C[C@H](N)Cc1ccccc1`, the Potency entry in the assay on CP237, in the assay with DIV30, in the assay on Dd2, in the assay with ECU, with FAB9 and in the assay on GB4 was “inactive” in each case. The Potency entry in the assay on ICS, in the assay on JCK, with PAD, in the assay with PC49, with TAB109 and with TAB113 was “inactive” each time.
On to `Nc1nc(O)c(-c2ccccc2)o1`, for which the Potency result in the assay on CP237, with DIV14, in the assay on DIV30, in the assay with Dd2, in the assay on ECU and in the assay with FAB9 was “inactive” in each case. In addition, the Potency entry in the assay on GB4, in the assay on ICS, with JCK, with PAD, in the assay on PC49 and with TAB109 was “inactive” throughout.
With `OC[C@@H](O)[C@H]1O[C@@H]2OC(C(Cl)(Cl)Cl)O[C@H]2[C@H]1O` (stereo partly drawn), the Potency result in the assay on CP237, with DIV14, with DIV30, in the assay on Dd2, in the assay on ECU and in the assay on FAB9 was “inactive” throughout. Further, the Potency result with GB4, in the assay with ICS, with JCK, in the assay with PAD, in the assay with PC49 and with TAB109 was “inactive” in each case. For the same molecule, the Potency entry with TAB113 is “inactive”.
In the case of `CC1OC(O[C@H]2C[C@@H](O)[C@]3(CO)[C@@H]4C(CC[C@]3(O)C2)[C@@]2(O)CC[C@H](C3=CC(=O)OC3)[C@@]2(C)C[C@H]4O)C(O)C(O)C1O` (stereo partly drawn), the Potency result in the assay on CP237, in the assay with DIV14, in the assay on DIV30, in the assay with Dd2, in the assay with ECU and in the assay with FAB9 was “inactive” each time. The Potency result with GB4, in the assay with ICS, in the assay on JCK, in the assay on PAD, in the assay on PC49 and in the assay with TAB109 was “inactive” in each case. Besides, in the assay on TAB113, the Potency entry is “inactive”.
